{
  "source": "PubChem BioAssay (NCI)",
  "note": "This is part of a sample that, as a whole, favours compounds with a hit. Of some 83,000 tested, about 20% had one in any assay.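 Negative percent growth values reflect cell death: -40 means 40% of the cells present at the start died, and -100 means all died.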 Active and inactive are the calls of the source.",
  "data": [
    {"tested_on": "SK-MEL-28 melanoma", "assay": "NCI-60 one-dose screen, 48 h (100 = growth as untreated, 0 = no growth, -100 = all killed)", "conditions": "10 µM unless noted", "method": "Growth inhibition of the SK-MEL-28 human tumor cell line is measured as a screen for anti-cancer activity. Cells are grown in 96 well plates and exposed to the test compound for 48 hours. Compounds are tested at a single concentration, which is 10^-5 M for most compounds. The reported endpoint is percent growth (GI% or GIPRCNT), where numbers from 0 - 100% represent growth inhibition, and numbers from -100% - 0 represent cell death. For example, a value of 40 represents 60% growth inhibition. A value of 0 means no net growth occurred over the course of the experiment. A value of -40 indicates 40% of cells at the beginning of the experiment died by the end of the experiment. A value of -100 means all cells are dead at the end of the experiment.\nNCI-60 Human Tumor Cell Lines Screen was performed using the standard one-dose NCI protocol, which is described in more detail at https://dtp.cancer.gov/discovery_development/nci-60/default.htm.\nCompounds with GIPRCNT values below 10 were considered active. Activity score was based on GIPRCNT using the following formula: […]\nScore is 0 for GIPRCNT values of 100 or above, 50 for GIPRCNT values of 0, and 100 for GIPRCNT values of -100.", "values": [
      {"smiles": "O=C(/C(=N/O)S(=O)(=O)c1ccccc1)c1cccs1", "growth": "111% (inactive)"},
      {"smiles": "O=C1/C(=C/c2ccc([N+](=O)[O-])s2)Oc2ccc(Br)cc21", "growth": "-66.4% (active)"},
      {"smiles": "N#Cc1c2ccccc2c2n1-c1ccccc1OC(c1ccccc1)C2=O", "note": "(stereo not given)", "growth": "93.8% (inactive)"},
      {"smiles": "O=C(Nc1nc2ccccc2s1)c1cc(-c2ccc(F)cc2)n2nc(-c3ccccc3)cc2n1", "growth": "85.4% (inactive)"},
      {"smiles": "Cc1cc(CC(=O)O)n(C)c1C(=O)c1ccc(Cl)cc1", "growth": "122% (inactive)"},
      {"smiles": "CC(C)c1ccc(C(=O)Nc2sc3c(CN(C)C)c(O)ccc3c2C(N)=O)cc1", "growth": "84.2% (inactive)"},
      {"smiles": "c1cncc(CNc2ccccc2-c2nnc(Nc3ccc4c(c3)OCO4)o2)c1", "growth": "43.7% (inactive)"},
      {"smiles": "CC[C@]1(O)CC2CN(CCc3c([nH]c4ccccc34)[C@@](C(=O)OC)(c3cc4c(cc3OC)N(C)[C@H]3[C@@](O)(C(=O)OC)[C@H](OC(C)=O)[C@]5(CC)C=CCN6CC[C@]43[C@@H]65)C2)C1", "note": "(stereo not given in full)", "growth": "68.1% (inactive)"},
      {"smiles": "O=C1CC(C(F)(F)F)=NN1C(=O)c1nn(-c2ccc(Cl)cc2)cc1O", "growth": "115% (inactive)"},
      {"smiles": "COc1ccc2nccc(/C=C/c3ccnc4ccc(OC)cc34)c2c1", "growth": "92.8% (inactive)"},
      {"smiles": "Nc1ccc(C2=NN(c3ccccc3)C(c3ccc(Cl)cc3)C2)cc1", "note": "(stereo not given)", "growth": "105% (inactive)"},
      {"smiles": "COc1ccc(-c2cc(Cc3cccs3)c(=O)n(Cn3cncn3)n2)cc1", "growth": "108% (inactive)"},
      {"smiles": "COc1ccc(-c2cn(-c3ccccc3)c(-c3ccccc3)n2)cc1OC", "growth": "102% (inactive)"},
      {"smiles": "Cc1cc([N+](=O)[O-])c(C)cc1C(=O)O", "growth": "110% (inactive)"},
      {"smiles": "O=NC1CC=CCC1c1ccccc1", "note": "(stereo not given)", "growth": "114% (inactive)"},
      {"smiles": "O=C1NCN(CCO)CN1", "growth": "110% (inactive)"},
      {"smiles": "COc1cc2c(c(OC)c1OC)-c1ccc(NN(C(=O)c3ccccc3)C(=O)c3ccccc3)c(=O)cc1[C@@H](NC(C)=O)CC2", "note": "(tested in a mixture with another compound)", "growth": "52.9% (inactive)"},
      {"smiles": "Cn1c(N)c(N=O)c(=O)[nH]c1=O", "growth": "108% (inactive)"},
      {"smiles": "Cc1cc(=O)n2n1-c1ccc(Cl)cc1NC(=O)C2", "growth": "101% (inactive)"},
      {"smiles": "Cn1cc(-c2csc(-c3cn(C)c4ncccc34)n2)c2cc(Br)cnc21", "growth": "92.1% (inactive)"},
      {"smiles": "COc1ccc(C2=NN(C(=O)c3cc(OC)c(OC)c(OC)c3)C(c3ccc(C#N)cc3)C2)cc1OC", "note": "(stereo not given)", "growth": "65.3% (inactive)"},
      {"smiles": "c1ccc2cc(C[n+]3ccn(CCCCCCCn4cc[n+](Cc5ccc6ccccc6c5)c4)c3)ccc2c1", "growth": "44.3% (inactive)"},
      {"smiles": "COc1cc(Oc2cc(-c3cccnc3)ccc2NC(=O)Nc2ccc(F)cc2F)cc(OC)c1OC", "growth": "119% (inactive)"},
      {"smiles": "COc1c(C)c2c(c(O)c1C/C=C(\\C)CCC(=O)OCCN1CCOCC1)C(=O)OC2", "growth": "35.8% (inactive)"},
      {"smiles": "COC(=O)CCC1=C(C)/C(=C/c2[nH]c(-c3ccc[nH]3)cc2OC)N=C1C", "growth": "-0.539% (active)"},
      {"smiles": "O=C(CCc1nnc2sc(Cc3ccccc3Cl)nn12)c1nc2ccccc2[nH]1", "growth": "110% (inactive)"},
      {"smiles": "CCN(CC)CCCNCCCNc1cc(OC)cc2cccnc12", "growth": "99.4% (inactive)"},
      {"smiles": "O=C1NCN(c2ccccc2)C12CCN(CCCC(c1ccc(F)cc1)c1ccc(F)cc1)CC2", "growth": "56.8% (inactive)"},
      {"smiles": "O=C1NCC(Nc2ccc(Br)cc2Cl)C(=O)N1", "note": "(stereo not given)", "growth": "110% (inactive)"},
      {"smiles": "CN(C)c1nc(N)nc(Cn2c(-c3nonc3N)nc3ccccc32)n1", "growth": "82% (inactive)"},
      {"smiles": "CCOC(=O)C(Cc1ccccc1)(C(=O)OCC)C(Br)C(=O)c1ccccc1", "note": "(stereo not given)", "growth": "91% (inactive)"},
      {"smiles": "C[C@]12CC[C@@H]3c4ccc(O)c([N+](=O)[O-])c4CC[C@H]3[C@@H]1CC[C@@H]2NS(=O)(=O)c1ccc(C(F)(F)F)cc1", "growth": "43.5% (inactive)"},
      {"smiles": "COc1cccc(/C=C2\\COc3ccc(O)c(O)c3C2=O)c1OC", "growth": "47% (inactive)"},
      {"smiles": "NC(N)=NN=c1c(=O)c2ccccc2c1=O", "growth": "80% (inactive)"},
      {"smiles": "COc1cc(/C=C/C(=O)Nc2ccc3c(c2)/C(=C\\c2cccn2C)C(=O)N3)cc(OC)c1OC", "growth": "63.1% (inactive)"},
      {"smiles": "Clc1ccc(-n2cnc3c(Cl)ncnc32)cc1Cl", "growth": "64.1% (inactive)"},
      {"smiles": "N#Cc1cnc2cc(OC[C@H](O)CO)c(NC(=O)CC3CSSC3)cc2c1Nc1ccc(OCc2cccc(F)c2)c(Cl)c1", "growth": "-84.6% (active)"},
      {"smiles": "Cn1cc(-c2csc(-c3c[nH]c4ncccc34)n2)c2cc(F)cnc21", "growth": "96.2% (inactive)"},
      {"smiles": "COc1ccc(C(=O)COc2cccc(/C=C3\\Oc4ccc5ccccc5c4C3=O)c2)cc1", "growth": "116% (inactive)"},
      {"smiles": "COc1ccc2[nH]cc(/C=C3/C(=O)Nc4ccc(F)cc43)c2c1", "growth": "96.2% (inactive)"}
    ]}
  ]
}
